cardiac RTF act = cardiac RTF calcium sensitivity activators, primary screen, biochemical, IANBD-TnC fluorescence, EC20 calcium. activation, % at 7.2 µM. hit rate 0.24% among 340,000. IANBD-labeled TnC RTF fluorescence at EC20 calcium; 0% EC20 calcium, 100% full calcium;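 active = activation above the mean over all tested compounds plus 3 SD, cut at about 30% in these data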;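 note: rise in fluorescence read as greater calcium sensitivity of cardiac thin filaments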
E coli Lon inh = inhibitors of E. coli Lon protease, primary screen, biochemical, fluorescence polarization | P0A9M0 | hit rate 0.42% among 360,000 | inhibition, % at 7.94 µM | purified E. coli Lon protease; in the data active = inhibition above about 13%, passing the limit was not always enough;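 note: 0% = enzyme with probe and DMSO and 100% = no enzyme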
Cardiac RTF inh = cardiac RTF calcium sensitivity inhibitors, primary screen, biochemical, IANBD-TnC fluorescence, EC70 calcium | Troponin I, cardiac muscle (Homo sapiens) + Troponin T, cardiac muscle (Homo sapiens) + … | IANBD-labeled cardiac RTF, Ca2+ fluorescence | inhibition, % at 7.15 µM | hit rate 0.12% among 340,000;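 active = inhibition above the mean inhibition of all tested compounds plus 3 SD, cut at about 17% in these data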;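 note: assay run at fixed EC70 calcium of 1.6 mM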
Keap1 Nrf2 FP = Keap1-Nrf2 protein-protein interaction inhibitors, primary screen, biochemical, fluorescence polarization, single point; Keap1 Kelch-Nrf2 peptide fluorescence polarization, 1536-well; inhibition, % at 9.4 µM; hit rate 0.15% among 340,000; in the data active = inhibition above about 12%;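 note: human Keap1 Kelch domain with fluorescein labeled Nrf2 9mer peptide probe; 0% = neutral control wells and 100% = peptide positive control; higher means more block of Keap1 binding to Nrf2 peptide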
LANA-H2A inh = blockers of LANA interaction with H2A/H2B – biochemical, FP readout, HTS, primary screen; Protein LANA1 (Human herpesvirus 8 type P (isolate GK18)), Q9QR71; inhibition, % (no concentration beside the values); hit rate 0.6% among 320,000; AID 2629, 2010; cell-free LANA-H2A/H2B peptide, fluorescence polarization; in the data active = inhibition mostly above about 10%, no sharp cut-off; inactive = mostly below about 6.7%
Target sequence (Q9QR71 whole entry, looked up): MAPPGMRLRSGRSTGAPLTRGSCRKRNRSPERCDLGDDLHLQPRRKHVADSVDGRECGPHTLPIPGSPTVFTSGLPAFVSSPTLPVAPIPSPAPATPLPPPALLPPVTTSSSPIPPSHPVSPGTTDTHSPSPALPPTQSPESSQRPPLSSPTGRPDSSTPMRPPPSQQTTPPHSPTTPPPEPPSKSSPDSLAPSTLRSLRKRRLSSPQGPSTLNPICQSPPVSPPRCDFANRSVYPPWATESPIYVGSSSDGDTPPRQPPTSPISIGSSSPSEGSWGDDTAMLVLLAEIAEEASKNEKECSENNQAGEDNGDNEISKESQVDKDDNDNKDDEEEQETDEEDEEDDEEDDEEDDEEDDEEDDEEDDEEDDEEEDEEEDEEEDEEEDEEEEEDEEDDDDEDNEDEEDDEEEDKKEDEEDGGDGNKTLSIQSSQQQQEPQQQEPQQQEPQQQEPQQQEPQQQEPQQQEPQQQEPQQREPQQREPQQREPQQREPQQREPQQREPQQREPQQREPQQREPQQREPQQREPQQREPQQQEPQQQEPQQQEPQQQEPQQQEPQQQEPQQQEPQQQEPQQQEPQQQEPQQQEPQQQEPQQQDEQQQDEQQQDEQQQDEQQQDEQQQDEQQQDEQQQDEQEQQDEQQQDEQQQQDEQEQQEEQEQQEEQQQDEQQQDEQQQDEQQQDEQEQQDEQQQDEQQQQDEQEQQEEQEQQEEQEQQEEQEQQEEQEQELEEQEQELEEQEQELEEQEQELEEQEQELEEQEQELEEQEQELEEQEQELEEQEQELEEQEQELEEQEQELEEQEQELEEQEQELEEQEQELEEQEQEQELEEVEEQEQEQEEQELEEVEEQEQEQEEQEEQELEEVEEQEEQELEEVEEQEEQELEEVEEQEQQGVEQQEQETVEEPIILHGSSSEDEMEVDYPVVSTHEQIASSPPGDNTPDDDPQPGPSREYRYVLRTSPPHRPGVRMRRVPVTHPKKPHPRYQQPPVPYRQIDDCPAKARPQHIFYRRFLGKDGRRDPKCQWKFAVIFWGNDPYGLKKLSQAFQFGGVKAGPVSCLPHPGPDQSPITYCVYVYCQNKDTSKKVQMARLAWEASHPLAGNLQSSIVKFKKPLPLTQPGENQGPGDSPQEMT
LANA DNA inh = inhibitors of KSHV C-LANA binding to DNA, primary screen, biochemical, fluorescence polarization, FAM-LBS DNA, MBP-C-LANA, single point; Kaposi's sarcoma herpesvirus LANA C-terminal domain (residues 932-1162) DNA binding; inhibition, % at 9 µM; hit rate 0.078% among 340,000;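 active = highest replicate inhibition at or above 60% at 9 µM, even if other replicates fall short; inactive = all replicates below 60% inhibition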;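 note: 0% = neutral control wells and 100% = 4 µM acridine orange control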
* = called active by the depositor; ! = not active in a repeat. In the library only some 1.3% were active in any assay of this set; here they are far more common.

What do the screens show for `COc1ccc2[nH]cc(CCNC(=O)C3CCCCC3)c2c1`?
cardiac RTF act: 4; E coli Lon inh: -7; Cardiac RTF inh: -6; Keap1 Nrf2 FP: -3; LANA-H2A inh: 12*; LANA DNA inh: -1

How did C[n+]1ccc2[nH]c3ccccc3c2c1 do in these assays?
E coli Lon inh: -7

How did CCN(C[C@H]1N[C@@](Cc2ccccc2)(C(=O)OC)[C@H]2C(=O)N(Cc3ccccc3)C(=O)[C@@H]12)C(=O)COc1ccccc1 do in these assays?
cardiac RTF act: -1; E coli Lon inh: 2; Cardiac RTF inh: 0; Keap1 Nrf2 FP: -4; LANA-H2A inh: active; LANA DNA inh: 3

What do the screens show for `CC(OC(=O)c1ccc(S(=O)(=O)N(C)C)cc1)C(=O)Nc1ccc(Cl)cn1` (stereo unspecified)?
cardiac RTF act: 1; E coli Lon inh: -7; Cardiac RTF inh: -3; Keap1 Nrf2 FP: -6; LANA-H2A inh: 12*; LANA DNA inh: 0

What do the screens show for `CCN(CC)S(=O)(=O)c1cc(C(=O)OC(C)C(=O)NCc2ccco2)ccc1C` (stereo unspecified)?
cardiac RTF act: 1; E coli Lon inh: 0; Cardiac RTF inh: 2; Keap1 Nrf2 FP: 0; LANA-H2A inh: -3; LANA DNA inh: -1

How did CCc1ccc(C(=O)N/N=C/c2ccc(Cl)cc2Cl)nc1 do in these assays?
LANA-H2A inh: 40*

How did O=c1cc2oc3cc(O)c(O)cc3c(-c3ccccc3O)c-2cc1O do in these assays?
cardiac RTF act: 51*; E coli Lon inh: 92*; Cardiac RTF inh: -23; Keap1 Nrf2 FP: 49*; LANA DNA inh: 146*

How did CCN1C(=O)S/C(=C\c2ccc(N3CCOCC3)cc2C)C1=O do in these assays?
cardiac RTF act: 8; E coli Lon inh: -13; Cardiac RTF inh: -13; Keap1 Nrf2 FP: -9; LANA-H2A inh: 4; LANA DNA inh: 1

How did CCOC(=O)C1C(=O)CC(C)(O)C(C(=O)OCC)C1/C=C/c1ccccc1 (stereo unspecified) do in these assays?
cardiac RTF act: 0; E coli Lon inh: -8; Cardiac RTF inh: -6; Keap1 Nrf2 FP: -3; LANA-H2A inh: 82*; LANA DNA inh: -2

How did CC(C)OC(=O)C(C)(C)Oc1ccc(C(=O)c2ccc(Cl)cc2)cc1 do in these assays?
cardiac RTF act: -4; E coli Lon inh: -2; Cardiac RTF inh: 5; Keap1 Nrf2 FP: -6; LANA-H2A inh: 35*!; LANA DNA inh: 3

How did Cc1cc(O)c(C(=O)/C=C/c2ccccc2O)c(=O)o1 do in these assays?
cardiac RTF act: -1; E coli Lon inh: -22; Cardiac RTF inh: -11; Keap1 Nrf2 FP: -7; LANA-H2A inh: 158*; LANA DNA inh: -2

How did CC1=NN(C(=O)c2ccc(Cl)cc2)C(O)(c2ccccc2)C1 (stereo unspecified) do in these assays?
cardiac RTF act: 0; E coli Lon inh: -3; Cardiac RTF inh: -4; Keap1 Nrf2 FP: 0; LANA-H2A inh: 9.9*; LANA DNA inh: -1

Results for CC(Oc1ccc2ccc(=O)oc2c1)C(=O)N1CCOCC1 (stereo unspecified) ?
cardiac RTF act: 0; E coli Lon inh: 12; Cardiac RTF inh: -23; Keap1 Nrf2 FP: -1; LANA-H2A inh: 1; LANA DNA inh: 0

Results for Cc1cc(Br)ccc1NC(=O)CSc1nnc(CN2CCOCC2)n1C ?
cardiac RTF act: -7; E coli Lon inh: 5; Cardiac RTF inh: 1; Keap1 Nrf2 FP: -6; LANA-H2A inh: -3; LANA DNA inh: -1

Results for C[C@]12CC[C@@H]3c4ccc(O)cc4CC[C@H]3[C@@H]1CCC2=O ?
cardiac RTF act: 3; E coli Lon inh: 6; Cardiac RTF inh: 1; Keap1 Nrf2 FP: -1; LANA-H2A inh: 40*!; LANA DNA inh: 1

Results for CCSc1nnc(NC(=O)[C@@H](NC(=O)c2ccc(C(C)(C)C)cc2)C(C)C)s1 ?
cardiac RTF act: -6; E coli Lon inh: 5; Cardiac RTF inh: -4; Keap1 Nrf2 FP: -3; LANA-H2A inh: 0; LANA DNA inh: 0

Results for Cn1c(CNC(=O)Nc2ccccc2)nnc1SCc1ccccc1 ?
cardiac RTF act: 10; E coli Lon inh: -22; Cardiac RTF inh: -5; Keap1 Nrf2 FP: -3; LANA-H2A inh: -7; LANA DNA inh: 1

What do the screens show for `Cc1ccc(S(=O)(=O)N(C)C)cc1NC(=O)C(C)OC(=O)CC1CC2CCC1C2` (stereo unspecified)?
E coli Lon inh: -13

What do the screens show for `C[N+]1(C)CCC(=C(c2ccccc2)c2ccccc2)CC1`?
cardiac RTF act: -2; E coli Lon inh: -8; Cardiac RTF inh: 10; Keap1 Nrf2 FP: 0; LANA-H2A inh: 15*; LANA DNA inh: 0

How did Cc1nn(-c2ccccc2)c(N2CCCC2)c1/C=N/NC(=O)c1ccccc1O do in these assays?
cardiac RTF act: 2; E coli Lon inh: -3; Cardiac RTF inh: -11; Keap1 Nrf2 FP: -1; LANA-H2A inh: 5; LANA DNA inh: -1

Results for CCCS(=O)(=O)c1ncc(Cl)c(C(=O)Nc2ccc(S(=O)(=O)Nc3ncccn3)cc2)n1 ?
cardiac RTF act: 3; E coli Lon inh: 5; Cardiac RTF inh: -3; Keap1 Nrf2 FP: 42*; LANA-H2A inh: 1; LANA DNA inh: 0

How did CC(C)c1nc(C(=O)N2CCc3c([nH]c4ccccc34)C2c2ccccn2)cs1 (stereo unspecified) do in these assays?
E coli Lon inh: 4; Keap1 Nrf2 FP: 3; LANA-H2A inh: 14*; LANA DNA inh: 0

Results for Cc1ccccc1SCC(=O)OCC(=O)NCc1ccccc1 ?
cardiac RTF act: 4; E coli Lon inh: -1; Cardiac RTF inh: -3; Keap1 Nrf2 FP: -2; LANA-H2A inh: 0; LANA DNA inh: -3

What do the screens show for `O=C(c1coc(=O)c(Br)c1)N1CCC(C(O)(c2ccccc2)c2ccccc2)CC1`?
cardiac RTF act: 4; E coli Lon inh: -3; Cardiac RTF inh: -3; Keap1 Nrf2 FP: 0; LANA-H2A inh: 1; LANA DNA inh: 0

How did COc1cc(/C=C/C(=O)CC(=O)/C=C/c2ccc(O)c(OC)c2)ccc1O do in these assays?
cardiac RTF act: 57*; E coli Lon inh: -409; Cardiac RTF inh: -63; Keap1 Nrf2 FP: -45; LANA-H2A inh: -11; LANA DNA inh: -9

Screens: PubChem BioAssay, several laboratories
